Here are results for eleven compounds from PubChem BioAssay (NCI).

SMILES strings stand for the structures. About 83,000 compounds went through this panel and 20% of them were active in at least one assay; those are over-represented in the sample as a whole.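 Step 1: grow cells in 96-well plates. Step 2: add test compound at a single concentration. Step 3: incubate 48 h. Step 4: record percent growth.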 A number with no mark means an inactive call. Activity calls are given as the source filed them. How the source made its calls: active means growth percent below 10; inactive means the rest.

Some test systems named below: SR leukemia; RPMI-8226 leukemia; OVCAR-8 ovarian; OVCAR-4 ovarian; SK-OV-3 ovarian; IGROV1 ovarian; OVCAR-3 ovarian; HS 578T breast; NCI/ADR-RES ovarian; OVCAR-5 ovarian.
Holding throughout (test): NCI-60 one-dose screen, 48 h (100 = growth as untreated, 0 = no growth, -100 = all killed)
Common to all, as to conditions: 10 µM unless noted

Consider `O=S(=O)(Nc1ccccc1)c1ccc(C2CC3(Cl)C(Cl)=C(Cl)C2(Cl)C3(Cl)Cl)cc1` (configuration not stated), for which the growth in the assay with SR leukemia is 18.8%; in the assay with RPMI-8226 leukemia it was 13.8%; in the assay on OVCAR-8 ovarian, 55.6%; in the assay with OVCAR-4 ovarian, 44%; with SK-OV-3 ovarian it was 76%; in the assay with IGROV1 ovarian, 54.8%. Moreover, the growth in the assay with OVCAR-3 ovarian is 26%; in the assay on HS 578T breast, 54.8%; in the assay on NCI/ADR-RES ovarian, 24.1%.

For the compound `CCOC(=O)C(=Cc1cccc(Cl)c1)C(=O)OCC`, the growth in the assay with SR leukemia is 6.69% (active); in the assay on RPMI-8226 leukemia it was -8.77% (active); in the assay on OVCAR-8 ovarian, -8.33% (active); in the assay on OVCAR-4 ovarian, 59.9%; in the assay with SK-OV-3 ovarian, 100%; in the assay with IGROV1 ovarian, 9.1% (active). The figures for the growth in the assay on OVCAR-3 ovarian and in the assay with HS 578T breast were 33.8% and 68%, respectively.

On to `O=C(/C=C/c1ccccc1)c1cccc(OCCCOc2cccc(C(=O)/C=C/c3ccccc3)c2)c1`, for which the growth in the assay with SR leukemia is 5.29% (active); in the assay on RPMI-8226 leukemia, -25.7% (active); in the assay with OVCAR-8 ovarian, 73.8%; in the assay on OVCAR-4 ovarian it was 92.5%; with SK-OV-3 ovarian, 109%; in the assay with IGROV1 ovarian, 85.1%. Further, the growth was 78.8% with OVCAR-3 ovarian, 113% with HS 578T breast and 96.4% in the assay with NCI/ADR-RES ovarian.

Turning to `O=C(/C=C/c1cccs1)c1ccc(Cl)nc1`, the growth in the assay with SR leukemia is 82.5%; with RPMI-8226 leukemia, 4.19% (active); with OVCAR-8 ovarian it was 99.3%; with OVCAR-4 ovarian it was 104%; in the assay with SK-OV-3 ovarian, 95.7%; in the assay with IGROV1 ovarian it was 107%. Further, the growth in the assay with OVCAR-3 ovarian is 116%; in the assay with HS 578T breast, 105%; in the assay with NCI/ADR-RES ovarian, 108%.

Regarding `CCCCCC(=O)OCC(=O)O[C@@H]1C[C@]2(C(C)C)O[C@@]1(C)[C@@H]1CC[C@@H](C)[C@H]1[C@@H]2OC(=O)/C=C/c1ccccc1`, the growth with SR leukemia is 76.3%; with RPMI-8226 leukemia it was 66.8%; in the assay with OVCAR-8 ovarian, 19.9%; in the assay with OVCAR-4 ovarian, 75.7%; in the assay on SK-OV-3 ovarian, 87.9%; in the assay with IGROV1 ovarian, 86.7%. For the same compound, the figures for the growth with OVCAR-3 ovarian, with HS 578T breast and in the assay with NCI/ADR-RES ovarian were 52.9%, -15.5% (active) and 21.7%, respectively.

On to `COc1ccc2cc(-c3ccc(NC(C)=O)c(=O)o3)ccc2c1`, for which the growth in the assay with SR leukemia was 88.2%; with RPMI-8226 leukemia it was 96.3%; with OVCAR-8 ovarian, 97.1%; in the assay with OVCAR-4 ovarian, 101%; with SK-OV-3 ovarian, 94.6%; with IGROV1 ovarian, 108%. In addition, the growth in the assay with OVCAR-3 ovarian is 101%; in the assay on HS 578T breast it was 93.8%; in the assay with NCI/ADR-RES ovarian it was 103%.

For `O=C(Nc1ccc(NC(=O)c2cc(=O)[nH]c3ccccc23)cc1)Nc1cccc(C(F)(F)F)c1`, the growth in the assay on SR leukemia is 61.1%; in the assay on RPMI-8226 leukemia, 74.4%; in the assay on OVCAR-8 ovarian it was 65.2%; with OVCAR-4 ovarian, 74.2%; in the assay with SK-OV-3 ovarian, 69.1%; in the assay with IGROV1 ovarian, 64.9%. Also, the growth with OVCAR-3 ovarian was 63.9%; in the assay on HS 578T breast, 50.8%; with NCI/ADR-RES ovarian, 103%.

As for `Oc1c(Cl)cc(Cl)cc1/C=N/Nc1nnc(N/N=C/c2cc(Cl)cc(Cl)c2O)c2ccccc12`, the growth is 3.92% (active) with SR leukemia; 0.393% (active) in the assay on RPMI-8226 leukemia; 17.4% in the assay with OVCAR-8 ovarian; 8.13% (active) in the assay with OVCAR-4 ovarian; 29.3% in the assay with SK-OV-3 ovarian; 13.1% with IGROV1 ovarian. Besides, the figures for the growth with OVCAR-3 ovarian, in the assay on HS 578T breast and in the assay with NCI/ADR-RES ovarian were 14.1%, 31.6% and 1.78% (active), respectively.

Turning to `O=C1Nc2ccccc2/C1=C\c1nc(-c2ccccc2)n2ccccc12`, the growth in the assay on SR leukemia is 101%; in the assay with RPMI-8226 leukemia, 81.9%; with OVCAR-8 ovarian, 95.5%; with OVCAR-4 ovarian, 73.7%; in the assay on SK-OV-3 ovarian it was 81%; with IGROV1 ovarian, 67%. In addition, the growth in the assay on OVCAR-3 ovarian is 115%; with HS 578T breast, 118%; with NCI/ADR-RES ovarian it was 93.9%.

`Cn1cc(-c2csc(-c3c[nH]c4ccc(Br)cc34)n2)c2cnccc21`: the growth in the assay on SR leukemia is -30.9% (active); in the assay on RPMI-8226 leukemia, -40.3% (active); in the assay on OVCAR-8 ovarian, -60.5% (active); with OVCAR-4 ovarian, -84.8% (active); with SK-OV-3 ovarian, -95.5% (active); in the assay on IGROV1 ovarian it was -77.8% (active). Also, the growth is -91.9% (active) in the assay with OVCAR-3 ovarian and -60.5% (active) with HS 578T breast.

As for `COc1cccc([C@H]2c3[nH]c4ccccc4c3C[C@H]3C(=O)N(CCCCCCC(=O)NO)CC(=O)N23)c1`, the growth was 4.26% (active) in the assay on SR leukemia; 14.6% in the assay on RPMI-8226 leukemia; 62.1% with OVCAR-5 ovarian; 62% in the assay on OVCAR-4 ovarian; 77.1% in the assay with SK-OV-3 ovarian; 64.4% with IGROV1 ovarian. The growth in the assay with OVCAR-3 ovarian is 64.7%; in the assay with HS 578T breast, 59.6%; with NCI/ADR-RES ovarian, 91.1%.
